SMN2 splice enh: qHTS Assay for Enhancers of SMN2 Splice Variant Expression; HEK293 SMN2-luciferase splicing reporter, luminescence, 30-36 h; 2.8% of 210,000 active; Potency, µM (titrated, usually from 46.1 µM), without a hit: at the highest dose activity change, positive = activation, hits mostly activators; note: % of control where 0% means no effect; nearly all actives have a fitted effect of over 55% in size
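HEK293 cells carry an SMN2 […]–luciferase reporter in which exon 7 inclusion puts luciferase in frame. Cells were plated 10-12 h before compound addition, then incubated 30-36 h at 37C. ONE-Glo luminescence was read; sodium butyrate at 4.5 mM final served as control.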
ELG1 genotox: qHTS screen for small molecules that induce genotoxicity in human embryonic kidney (HEK293T) cells expressing luciferase-tagged ELG1; HEK293T ELG1-luciferase reporter, luminescence, 16 h; Potency, µM (titrated, usually from 46 µM), for inactives: at the top dose activity change, positive = activation, hits mostly activators; 1.3% of 330,000 active; AID 504466, 2011; note: % of control where 0% means no effect; nearly all actives have a fitted effect of over 60% in size
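DMSO vehicle served as control against compound-treated ELG1-luciferase HEK293T cells; exposure lasted 16 hr at 37 °C and 5% CO2, followed by ONE-Glo luminescence detection after 30 min.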
NPC1 promoter act: qHTS Assay for NPC1 Promoter Activators. Potency, µM (series often up to 9.22 µM), for the others: at the top dose activation, usual class: activators. Huh7 NPC1 promoter luciferase reporter, 24 h. 2.4% of 320,000 active; note: % of control where 0% means no effect; nearly all actives have a fitted effect of over 60% in size
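Huh7 cells stably carrying NPC1 promoter–luciferase, plated in Opti-MEM with 10% FBS for 2 h, were exposed to compound in DMSO for 24 h at 37 °C; luciferase reagent was added for 10 min and luminescence read.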
KinaseGlo FLuc: Counterscreen for Luciferase (Kinase-Glo TM) Inhibition; 0.28% of 200,000 active; Kinase-Glo luciferase, ATP luminescence, 8 min; Luciferin 4-monooxygenase (Photuris pensylvanica), Q27757; Potency, µM (highest dose often 38.3 µM), for inactives: at the highest dose activity change, negative = inhibition, hits mostly inhibitors; AID 1379, 2008; note: % is set by controls: 0 for no effect and ±100 for the full control effect; nearly all actives have a fitted effect of over 60% in size
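Compounds were added to a substrate mix at pH 7.2 (50 mM imidazole, 10 uM ATP, within the enzyme's linear range), followed by Kinase-Glo detection reagent; luminescence was measured after 8 minutes at ambient temperature.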
FLuc modulator: qHTS profiling assay for firefly luciferase inhibitor/activator using purifed enzyme and Km concentrations of substrates (counterscreen for miR-21 project); purified FLuc, Km substrates, luminescence inhibition; 6.9% of 360,000 active; Potency, µM (top dose mostly 57.5 µM), without a hit: at the top dose activity change, negative = inhibition, most hits filed as inhibitors;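 note: plate controls were vehicle for no effect and reference inhibitor for full effect; nearly all actives have a fitted effect of over 55% in size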
Target sequence (P08659 whole entry, looked up): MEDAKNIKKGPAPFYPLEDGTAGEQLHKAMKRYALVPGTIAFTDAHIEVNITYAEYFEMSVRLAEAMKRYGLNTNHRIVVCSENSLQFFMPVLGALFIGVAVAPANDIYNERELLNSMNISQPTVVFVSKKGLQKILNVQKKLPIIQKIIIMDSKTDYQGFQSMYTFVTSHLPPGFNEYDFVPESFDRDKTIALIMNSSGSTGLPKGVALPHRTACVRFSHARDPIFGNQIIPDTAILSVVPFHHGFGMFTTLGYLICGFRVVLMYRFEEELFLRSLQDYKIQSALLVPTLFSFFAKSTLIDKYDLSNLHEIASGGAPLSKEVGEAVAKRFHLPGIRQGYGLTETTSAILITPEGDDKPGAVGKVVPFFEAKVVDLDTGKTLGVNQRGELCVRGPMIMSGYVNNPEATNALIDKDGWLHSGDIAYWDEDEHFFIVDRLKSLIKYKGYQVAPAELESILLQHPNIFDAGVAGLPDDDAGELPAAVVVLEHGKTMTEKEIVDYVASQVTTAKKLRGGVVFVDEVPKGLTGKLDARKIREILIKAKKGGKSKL
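Purified P. pyralis luciferase (10nM final) with 10uM D-luciferin and 10uM ATP (Km levels) in 50mM Tris acetate pH 7.5, 10mM Mg acetate, 0.01% Tween-20, 0.05% BSA; qHTS 6-point titration, ~60 µM downward; luminescence read.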
Rab9 promoter act: qHTS Assay for Rab9 Promoter Activators; Huh7 Rab9 promoter-luciferase reporter, luminescence, 24 h; Potency, µM (titrated, usually from 9.22 µM), inactives show top-dose activation, negative = inhibition, hits mostly activators; 2.8% of 320,000 active; note: % of control where 0% means no effect; nearly all actives have a fitted effect of over 60% in size
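Using Huh7 cells stably transfected with Rab9 promoter–luciferase, compounds were incubated 24 h at 37 °C, 5% CO2; luciferase luminescence was read 10 min after reagent addition.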
* = called active by the depositor; ? = inconclusive; . = no result shown; [ ] = another dose, or the depositor's remark. Rows were chosen to be rich in hits. Some 7.3% of all compounds tested hit in one or more screens of this group. Calls come from the whole dose curve; as a rule, active = well fitted curve in the direction sought with a large enough effect; inconclusive = small, poorly fitted or top-dose-only effect, or another doubt; inactive = no such curve, though single readings can be large; an effect the other way counts as inactive or inconclusive. Potency is the fitted concentration of half-maximal effect.

SMILES	SMN2 splice enh	ELG1 genotox	NPC1 promoter act	KinaseGlo FLuc	FLuc modulator	Rab9 promoter act
Cc1cc2ncn(C(=O)N3CCC(C)CC3)c2cc1C	16µM*	12%	23%	-2%	?	?
O=C(OCC(=O)N1CCN(C(=O)c2ccco2)CC1)c1cc(=O)c2ccccc2o1	-12%	1%	-3%	0%	-1%	-2%
Cc1cc(C)cc(NC(=O)C2CCCN(c3cnccn3)C2)c1 (configuration not stated)	1%	.	.	.	1%	.
O=C(N/N=C/c1cccs1)c1n[nH]c2c1CCCC2	.	?	?	.	0.85µM*	0.1µM*
N#C/C(=C/c1ccc(N2CCCCCC2)o1)c1cccc(F)c1	13µM*	5.8µM*	3.5µM*	-18%	5.4µM*	4µM*
COc1ccc2c(Sc3ccccc3)c(C(=O)NCCCN3CCCCC3)[nH]c2c1	.	.	.	.	1%	.
Cc1nc2c(C(=O)N(C)Cc3ccccc3)c[nH]n2c(=O)c1Cc1ccc(Cl)cc1	-36%	.	.	.	?	.
Cc1c(NC(=O)c2ccc(NC(=O)C3CC3)cc2)cccc1C(=O)O	.	-2%	0%	.	15µM*	7%
COc1cccc(-c2nn(-c3ccc(C)cc3)cc2C(=O)N(C)CC(=O)Nc2cccc(F)c2)c1	.	-13%	-3%	.	8.5µM*	-7%
COc1ccc(CCNC(=O)CCn2c(=O)c3ccccc3n(Cc3ccccc3F)c2=O)cc1OC	3%	.	.	.	-4%	.
Cc1ccc(-c2csc(/C(C#N)=C(\O)CCl)n2)cc1	-4%	17%	23%	9%	11µM*	?
Cc1cn(-c2ccc(Br)cc2)[nH]c1=O	21%	18µM*	27%	0%	?	18%
Cc1cccc(C(=O)NCC2CCCO2)c1 (configuration not stated)	14%	0%	0%	0%	3%	2%
Cc1ccc(C)c(NC(=O)C(Cc2ccccc2)n2cccc2)c1 (configuration not stated)	-48%	.	.	.	1%	.
O=S(=O)(O)c1cccc2c(N=Nc3ccc(O)c4ncccc34)cccc12	.	-3%	-2%	.	15µM*	-2%
Cc1cc(SCC(=O)c2ccccc2)nc(C)n1	29%	?	3.5µM*	-14%	12µM*	2.5µM*
C/C(=N\NC(=O)c1nc2ccccn2c1C)c1ccco1	263%	?	?	-7%	?	2.5µM*
Nc1ccc2c(c1Cl)C(=O)c1ccc(N)c(Cl)c1C2=O	.	?	?	.	12µM*	2.2µM*
NCCO	-2%	.	.	.	.	.
NC(=O)c1c(NC(=O)c2ccc(F)cc2Cl)sc2c1CCC2	.	-2%	?	.	13µM*	?
Cc1cc2nc3[nH]c4c(Cl)cc(Cl)cc4c3nc2cc1C	2%[9.22 µM]	.	.	-8%[7.66 µM]	.	.
N#C/C(=C\c1cccc([N+](=O)[O-])c1)c1ccccn1	6%	?	0%	-5%	-10%	?
O=C(O)C=Cc1ccc(Cn2ccnc2)cc1	.	.	.	1%	.	.
CCOC(=O)c1cccc(NC(=O)C2Cc3ccccc3N2C(=O)c2ccccc2)c1 (configuration not stated)	.	.	.	.	-5%	.
CC(C)n1cc(/C=N/Nc2ccc(Cl)c(C(=O)O)c2)c2ccccc21	.	8.2µM*	1.8µM*	.	13µM*	1.6µM*
SMILES	SMN2 splice enh	ELG1 genotox	NPC1 promoter act	KinaseGlo FLuc	FLuc modulator	Rab9 promoter act
O=C(c1ccc(-c2cccc(C(F)(F)F)c2)o1)N1CCOCC1	28%	16µM*	24%	2%	?	19%
CC(=O)NC12CC3CC(C1)CC(C(=O)OCC(=O)c1ccc4c(c1)OCCO4)(C3)C2	-2%	?	0.5µM*	-4%	0.24µM*	0.1µM*
CCCCC(=O)Nc1nnc(S(=O)(=O)N(C)Cc2ccc(Cl)cc2)s1	.	.	.	.	3%	.
CCOC(=O)CN1N=C(/C=C/c2ccc(OCC)cc2)CCC1=O	-5%	-1%	7%	-2%	-15%	26%
COc1ccc(C(=O)c2cc3cccc(OC)c3o2)cc1	14µM*	?	3.2µM*	-9%	9.5µM*	3.2µM*
O=C(N/N=C/c1cn(-c2ccccc2)nc1-c1cc2ccccc2o1)c1cccnc1	4µM*	?	?	-5%	2.1µM*	?
CC1CCCO1 (configuration not stated)	2%	.	.	.	.	.
COc1ccc(CCNC(=O)C(=O)NCC(c2ccc3c(c2)OCO3)N2CCOCC2)cc1OC (configuration not stated)	.	.	.	.	0%	.
O=C(CC(c1cccs1)N1Cc2ccccc2C1=O)Nc1ccc(Cl)cc1 (configuration not stated)	.	.	.	.	4%	.
CC(C)c1ccc(/C=N/NC(=O)CCNC(=O)c2ccccc2)cc1	.	23%	?	.	8.5µM*	?
COC(=O)c1ccc(NC(=O)C(=O)c2cccn2C)cc1	0.89µM*	?	0.4µM*	13µM*	1.9µM*	0.35µM*
COc1ccc(Nc2cc(C(=O)NCCCN3CCOCC3)c3ccccc3n2)cc1	.	-5%	-2%	.	?	-1%
COCCNC(=O)c1ccc2c(=O)n(CCc3ccccc3)c(SCC(=O)CC(=O)OC)nc2c1	.	.	.	.	1%	.
Cc1c(C)c2ccc(OCc3ccc(C(=O)O)o3)c(C)c2oc1=O	68%	?	-5%	0%	11µM*	-4%
COc1cc(OC)cc(-c2nc(SCC(=O)Nc3ccccc3F)n[nH]2)c1	.	2%	0%	.	1%	0%
Cc1ccccc1COc1ccc(-c2nnn(CC(=O)O)n2)cc1	.	3%	-10%	.	17µM*	-1%
Cc1ccc(NC(=O)CN2C(=O)C(c3ccc(C)cc3)=NC23CCCCCC3)cc1	-8%	.	.	.	-7%	.
CN(C(=O)Cn1nnc(-c2ccc(S(C)(=O)=O)cc2)n1)c1ccccc1	-10%	.	.	.	-5%	.
O=S(=O)(Nc1cccc(-c2cn3ccsc3n2)c1)c1ccc(F)cc1	-24%	?	-2%	0%	?	6%
O=C(O)Cc1ccc(N=Cc2c(O)ccc3ccccc23)cc1	16%	-2%	-3%	-1%	?	-1%

Screening results as filed in PubChem BioAssay.
